Data as given in PubChem BioAssay (NCATS).
Inconclusive results are not listed. Entries that show only a call come without a potency. A number with no mark means an inactive call. Activity calls are given as the source filed them. Calls come from the whole dose curve; as a rule, active = well fitted inhibition curve with a large enough effect; inconclusive = small, poorly fitted or top-dose-only effect; inactive = no such curve, though single readings can be large or run the other way.

Test: qHTS to identify inhibitors of the type 1 interferon - major histocompatibility complex class I in skeletal muscle: primary screen against the NCATS Mechanism Interrogation Plate v5.0 (MIPE) Libary (AID 1347411); note: nearly all actives have a fitted effect of over 65% in size
Settings: iHSKM cells + IFN-b, HiBiT-tagged MHC-I luminescence, 24 h; series mostly up to 45.8 µM
From the text: Assay Submitter (PI): Travis B. Kinder Ph.D. & James Inglese Ph.D.
Assay Development and Screening Technology Laboratory (ADST)
National Center for Advancing Translational Sciences (NCATS), Rockville, MD
National Institute of Health (NIH), Bethesda, Maryland
Idiopathic inflammatory myopathies, collectively referred to as myositis, are a group of rare autoimmune diseases characterized by skeletal muscle inflammation, weakness, and usually accompanied by systemic pathologies of the skin, lungs, or vasculature. Current immunosuppressive therapies and glucocorticoids are often not curative and are accompanied by harsh side effects, especially in children with juvenile myositis. We initiated a drug repurposing and development program to identify more targeted, less toxic therapeutics to treat myositis. Although its cause is not known, muscle from a subset of patients have an abundance of the inflammatory type 1 interferon (IFN) and a down-stream product major histocompatibility complex class I (MHC class I), which are both thought to contribute to damage and weakness. We conducted quantitative high throughput screening on 6,576 compounds (4,679 unique) through a series of cell-based assays to identify those that inhibit the IFN-stimulated expression of MHC class I in muscle precursor cells (myoblasts). The compound identification and evaluation strategy utilized a primary screen with reporter-tagged MHC class I in genome-engineered myoblasts, ATP content counter screen for viability, HLA-ABC immunofluorescence secondary screen, and HLA-B RT-qPCR tertiary screen.
The primary screen utilized CRISPR/Cas9 genome-engineering of immortalized human myoblasts, C25cl48, where a pro-luminescent reporter HiBit was fused to the C-terminus of endogenous MHC class I allele HLA-B*08:01 (HLA-B HiBit myoblasts). HiBit is an 11 amino acid fragment of NanoLuc luminescent reporter (Promega Corporation), and when complexed to the larger LgBit fragment, the reconstituted enzyme produces light in the presence of furimazine substrate (Schwinn et al., 2018). Briefly, HLA-B HiBit myoblasts were plated into 1536-well plates, treated with 4.0 ng/ml human IFN-beta and 2,480 compounds from the NCATS Mechanism Interrogation Plate v5.0 (MIPE5.0) in an 11-point, 1:3 titration with a high final concentration of 46 uM. After 24 hrs of treatment, cells were assayed by Nano-Glo HiBiT Lytic Detection System (Promega) and luminescence measured by a ViewLux 1430 Ultra HTS (Perkin Elmer).
Schwinn MK, Machleidt T, Zimmerman K, Eggers CT, Dixon AS, Hurst R, Hall MP, Encell LP, Binkowski BF, Wood K V. 2018. CRISPR-Mediated Tagging of Endogenous Proteins with a Luminescent Peptide. ACS Chem Biol 13:467-474. doi:10.1021/acschembio.7b00549
PROTOCOL TABLE (as described by Inglese et al., 2007)
SEQUENCE No. (e.g., 1, 2, 3, etc.); […] (e.g., Cells, Incubation, Reagent, etc.); VALUE; DESCRIPTION
1a; Cells; 5 uL; Use a Multidrop Combi (Thermo Scientific) to seed 300 cells/well into 24 Greiner 1536 well white/solid bottom, high base, TC plates in 5 ul/well of iHSKM growth medium (GM) without dexamethasone into columns 1+2. Add metal lids with gas-exchange holes
1b; Cells; 5 uL; Use a Multidrop Combi (Thermo Scientific) to seed 300 cells/well into 24 Greiner 1536 well white/solid bottom, high base, TC plates in 5 ul/well of iHSKM GM without dexamethasone + 4 ng/ml IFN-b into columns 3 - 48. Add metal lids with gas-exchange holes
2; Incubate; 1 hr; Incubate at 37 C, 5% CO2, 95% RH
3; Compounds; 23 nl; Use Pin Tool (Wako) to transfer DMSO control, ruxolitinib IFN-b inhibitor control [High Concentration = 80 uM final, 16-pt, 1:2 in duplicate], and library compounds in DMSO
4; Incubate; 24 hrs; Incubate at 37 C, 5% CO2, 95% RH
5; Dispense; 2.5 ul; Use BioRAPTR FRD (Beckman Coulter) to add HiBit lytic reagent
6; Incubate; 10 min; Incubate in the dark at ambient temperature for lysis
7; Detector; 5 sec; Measure luminescence with ViewLux 1430 Ultra HTS (Perkin Elmer). […]
Potency is the fitted concentration of half-maximal effect.

SMILES | Potency | activity change, negative = inhibition
CCC[C@H](N[C@@H](C)C(=O)N1[C@@H]2CCCC[C@H]2C[C@H]1C(=O)O)C(=O)OCC | inactive | 
CCN(CCO)CCCOc1ccc2c(Nc3cc(CC(=O)Nc4cccc(F)c4)[nH]n3)ncnc2c1 | inactive | 
CN(C(Cc1ccc(OS(=O)(=O)c2cccc3cnccc23)cc1)C(=O)N1CCN(c2ccccc2)CC1)S(=O)(=O)c1cccc2cnccc12 (stereo not given) | inactive | 
CN1CCC(COc2cnc(-c3cccc(Cn4nc(-c5cccc(C#N)c5)ccc4=O)c3)nc2)CC1 | inactive | 
CN1CCN(c2ncc(-c3cc(Cl)cc(Cl)c3Cl)c(N)n2)CC1 | inactive | 
CN(C)N=Nc1nc[nH]c1C(N)=O | inactive | 
COc1ccnc(CS(=O)c2nc3ccc(OC(F)F)cc3[nH]2)c1OC (stereo not given) | inactive | 
O=C(O)Cc1cccc(OCCCN(Cc2cccc(C(F)(F)F)c2Cl)CC(c2ccccc2)c2ccccc2)c1 | inactive | 
CC(C)(OCc1nn(Cc2ccccc2)c2ccccc12)C(=O)O | inactive | 
CN1CCN(c2cccc(Nc3nc4c(-c5ccc(S(C)(=O)=O)cc5)cccn4n3)c2)CC1 | 5.23 µM (active) | 
CC1CNc2c(cccc2S(=O)(=O)N[C@@H](CCCN=C(N)N)C(=O)N2CC[C@@H](C)C[C@@H]2C(=O)O)C1 (stereo not given in full) | inactive | 
CC(C)(CO)[C@@H](O)C(=O)NCCC(=O)O | inactive | 
CCC(C)SSc1ncc[nH]1 (stereo not given) | inactive | 
Cc1cnc(CNC(=O)c2c(=O)c3ccc(N4CCCN(C)CC4)nc3n3c2sc2ccccc23)cn1 |  | -4.9% [at 8.44 µM]
C[C@@H](N)c1ccc(C(=O)Nc2ccnc3[nH]ccc23)cc1 | 16.5 µM (active) | 
NCc1c[nH]c(=S)n1[C@H]1CCc2c(F)cc(F)cc2C1 | inactive | 
Cc1ccc2c(c1)C(=O)[C@]1(O)CCN(c3ccccc3)C1=N2 | inactive | 
Cc1cn([C@@H]2C[C@@H](O)[C@H](CO)O2)c(=O)[nH]c1=O | inactive | 
NS(=O)(=O)c1cc(Cl)c(Cl)c(S(N)(=O)=O)c1 | inactive | 
CC1(COc2ccc3c(c2)ncn3-c2ccc3cccc(N4CCC(N)CC4)c3n2)COC1 | 5.23 µM (active) | 

SMILES | Potency | activity change, negative = inhibition
CS(=O)(=O)c1ccc(C2=C(c3ccccc3)C(=O)OC2)cc1 | inactive | 
CNC(=O)c1c(-c2ccc(F)cc2)oc2cc(N(CCO)S(C)(=O)=O)c(C3CC3)cc12 | inactive | 
COc1ccc2nc3cc(Cl)ccc3c(Nc3cc(CN4CCCC4)c(O)c(CN4CCCC4)c3)c2n1 | 18.6 µM (active) | 
CCOC(=O)c1c(CSc2ccccc2)n(C)c2cc(Br)c(O)c(CN(C)C)c12 | inactive | 
O=C(O)c1ccc(O)c2ncc(N3CCOCC3)cc12 | inactive | 
N#Cc1c(N(CC(=O)O)CC(=O)O)sc(C(=O)O)c1CC(=O)O | inactive | 
CCCCOCCOc1nc(-c2ccc(C(=O)O)c(F)c2)sc1C | inactive | 
O=[N+]([O-])c1ccc(Nc2ccccc2-c2ccccc2)c2nonc12 | 26.2 µM (active) | 
Cc1cc2c(cc1C1(c3ccc(C(=O)O)cn3)CC1)C(C)(C)CCC2(C)C | inactive | 
c1cc(OCCN2CCCCC2)cc(-c2n[nH]c3ccc(-c4ncn[nH]4)cc23)c1 | inactive | 
Cc1nc(C(=O)NCC(=O)O)c(O)c2ccc(Oc3ccccc3)cc12 | inactive | 
COc1nccc(-c2c(-c3ccc(F)cc3)ncn2C2CCC(O)CC2)n1 (stereo not given) | inactive | 
CC(=O)Nc1cccc(-n2c(=O)n(C3CC3)c(=O)c3c(Nc4ccc(I)cc4F)n(C)c(=O)c(C)c32)c1 | inactive | 
Cn1c(=O)c(-c2c(Cl)cccc2Cl)cc2cnc(Nc3cccc(C(=O)O)c3)nc21 | inactive | 
COC1CCC(C(=O)c2ccc3nc4c(cc3c2)CCCO4)CC1 (stereo not given) | inactive | 
Cc1ccccc1-n1c(Cn2nc(-c3cccc(O)c3)c3c(N)ncnc32)nc2cccc(C)c2c1=O | 20.8 µM (active) | 
CC(C)[C@H](O)C(=O)N[C@@H](C)C(=O)N[C@@H]1C(=O)N(C)CCc2ccccc21 | inactive | 
Cc1ccc2c(=O)c3cccc(CC(=O)O)c3oc2c1C | inactive | 
CN(C)CCCNC(=O)c1ccc(-c2cc(O)c3ncccc3c2)cc1 | inactive | 
C[C@@H]1C[C@H]2[C@@H]3CCC4=CC(=O)C=C[C@]4(C)[C@@]3(F)[C@@H](O)C[C@]2(C)[C@@]1(O)C(=O)CO | inactive | 
